Reference: PubChem BioAssay (NCATS)
Records with an inconclusive call do not appear. Entries that show only a call come without a potency. Calls of active or inactive are those of the source. Unless noted, calls follow the shape of the dose curve; as a rule, active = well fitted curve in the direction sought with a large enough effect; inconclusive = small, poorly fitted or top-dose-only effect, or another doubt; inactive = no such curve, though single readings can be large; an effect the other way counts as inactive or inconclusive.

Experiments:
[1] = qHTS drug screen for cell cycle checkpoint inhibitors in PARPi-resistant BRCA-mutant ovarian cancer cell lines. (AID 1963452; calls by dose curve); details: PEO1/OlaR viability, CellTiter-Glo luminescence, 96 h, stronger effect = lower value
Summary of the method: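 PEO1, PEO4 and PEO1/OlaR ovarian cancer cells, 600 per well, exposed 96 h at 37C to a dilution series. Viability read by CellTiter-Glo luminescence, normalized to DMSO and empty wells; activity summarized as Z-AUC.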

[2] = qHTS profiling for inhibitors of Plasmodium falciparum proliferation (AID 504749); also: nearly all actives have a fitted effect of over 60% in size; also: potency is read from the fitted curve at half-maximal effect; details: P. falciparum in erythrocytes, SYBR Green DNA, 72 h; series mostly up to 28.7 µM
Summary of the method: (§1)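 Quantitative HTS: compounds pinned into medium, infected erythrocytes added (0.3% parasitemia, 2.5% hematocrit), 72 h culture at 37 C under 5% CO2. Saponin/Triton lysis with SYBR Green I, overnight RT, then fluorescence read.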

[3] = tested on: 3D7; test: as above; details: P. falciparum in erythrocytes, SYBR Green DNA, 72 h; series mostly up to 28.7 µM
Summary of the method: as §1

[4] = tested on: 7G8; test: as above; details: P. falciparum in erythrocytes, SYBR Green DNA, 72 h; series mostly up to 28.7 µM
Summary of the method: as §1

[5] = tested on: AA1029; test: as above; details: P. falciparum in erythrocytes, SYBR Green DNA, 72 h; series mostly up to 28.7 µM
Summary of the method: as §1

[6] = tested on: AS120; test: as above; details: P. falciparum in erythrocytes, SYBR Green DNA, 72 h; series mostly up to 28.7 µM
Summary of the method: as §1

[7] = tested on: ATS189; test: as above; details: P. falciparum in erythrocytes, SYBR Green DNA, 72 h; series mostly up to 28.7 µM
Summary of the method: as §1

[8] = tested on: ATS95; test: as above; details: P. falciparum in erythrocytes, SYBR Green DNA, 72 h; series mostly up to 28.7 µM
Summary of the method: as §1

[9] = tested on: C2A; test: as above; details: P. falciparum in erythrocytes, SYBR Green DNA, 72 h; series mostly up to 28.7 µM
Summary of the method: as §1

[10] = tested on: CP185; test: as above; details: P. falciparum in erythrocytes, SYBR Green DNA, 72 h; series mostly up to 28.7 µM
Summary of the method: as §1

[11] = tested on: CP191; test: as above; details: P. falciparum in erythrocytes, SYBR Green DNA, 72 h; series mostly up to 28.7 µM
Summary of the method: as §1

[12] = tested on: CP192; test: as above; details: P. falciparum in erythrocytes, SYBR Green DNA, 72 h; series mostly up to 28.7 µM
Summary of the method: as §1

[13] = tested on: CP194; test: as above; details: P. falciparum in erythrocytes, SYBR Green DNA, 72 h; series mostly up to 28.7 µM
Summary of the method: as §1

[14] = tested on: CP201; test: as above; details: P. falciparum in erythrocytes, SYBR Green DNA, 72 h; series mostly up to 28.7 µM
Summary of the method: as §1

[15] = tested on: CP203; test: as above; details: P. falciparum in erythrocytes, SYBR Green DNA, 72 h; series mostly up to 28.7 µM
Summary of the method: as §1

[16] = tested on: CP211; test: as above; details: P. falciparum in erythrocytes, SYBR Green DNA, 72 h; series mostly up to 28.7 µM
Summary of the method: as §1

[17] = tested on: CP215; test: as above; details: P. falciparum in erythrocytes, SYBR Green DNA, 72 h; series mostly up to 28.7 µM
Summary of the method: as §1

[18] = tested on: CP217; test: as above; details: P. falciparum in erythrocytes, SYBR Green DNA, 72 h; series mostly up to 28.7 µM
Summary of the method: as §1

[19] = tested on: CP237; test: as above; details: P. falciparum in erythrocytes, SYBR Green DNA, 72 h; series mostly up to 28.7 µM
Summary of the method: as §1

[20] = Dual reporter qHTS for antagonist of Pregnane X Receptor (hPXR) against the NCATS DSHEA and TCM libraries: Fluorescence Readout (AID 1920061); details: PXR dual reporter cells, antagonist mode; series mostly up to 40 µM
Summary of the method: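 Antagonist mode: rifampicin 2 uM final co-added with compounds to hPXR-LucHepG2 cells for 24 h at 37C. Viability by CellTiter-Fluor, Ex/Em 405/540 nm, 1 h; reporter by ONE-Glo luminescence.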

[21] = measured here: PEO1 parental Z-AUC

Question: What does the source list for CC1=C(/C=C/C(C)=C/C=C/C(C)=C\C(=O)O)C(C)(C)CCC1?
Answer: Z-AUC [1]: -0.242 (inactive); Z-AUC [1, 21]: 0.115; Z-AUC ([1]; measured here: PEO4 Z-AUC): 0.0344

Question: For CC(C)NC[C@H](O)COc1ccc(CC(N)=O)cc1, which outcome [2] is on record?
Answer: inactive

Question: What about the Potency [3] of the same compound?
Answer: inactive

Question: And the Potency [4]?
Answer: inactive

Question: And the outcome [5]?
Answer: inactive

Question: What about the outcome [6] of the same compound?
Answer: inactive

Question: What about the Potency [7] of the same compound?
Answer: inactive

Question: And the outcome [8]?
Answer: inactive

Question: What about the outcome [9] of the same compound?
Answer: inactive

Question: What about the outcome [10] of the same compound?
Answer: inactive

Question: What about the Potency [11] of the same compound?
Answer: inactive

Question: And the Potency [12]?
Answer: inactive

Question: And the outcome [13]?
Answer: inactive

Question: And the outcome [14]?
Answer: inactive

Question: And the Potency [15]?
Answer: inactive

Question: And the outcome [16]?
Answer: inactive

Question: And the outcome [17]?
Answer: inactive

Question: What about the outcome [18] of the same compound?
Answer: inactive

Question: What about the Potency [19] of the same compound?
Answer: inactive

Question: For CCCCCCCCCCCCCCC[C@H](O)[C@H](N)CO, which outcome [2] is on record?
Answer: inactive

Question: What about the Potency [3] of the same compound?
Answer: inactive

Question: And the outcome [5]?
Answer: inactive

Question: And the outcome [6]?
Answer: inactive

Question: What about the Potency [7] of the same compound?
Answer: inactive

Question: And the outcome [8]?
Answer: inactive

Question: And the outcome [9]?
Answer: inactive

Question: And the outcome [10]?
Answer: inactive

Question: What about the Potency [11] of the same compound?
Answer: inactive

Question: And the Potency [12]?
Answer: inactive

Question: And the outcome [13]?
Answer: inactive

Question: What about the outcome [14] of the same compound?
Answer: inactive

Question: And the Potency [15]?
Answer: inactive

Question: And the outcome [16]?
Answer: inactive

Question: What about the outcome [17] of the same compound?
Answer: inactive

Question: What about the outcome [18] of the same compound?
Answer: inactive

Question: What about the Potency [19] of the same compound?
Answer: inactive

Question: What does the source list for O=C1Nc2ccc(I)cc2/C1=C/c1cc(Br)c(O)c(Br)c1?
Answer: Z-AUC [1]: 1.3 (inactive); Z-AUC [1, 21]: 0.638; Z-AUC ([1]; measured here: PEO4 Z-AUC): 0.686

Question: Which outcome [2] does the source give for CC(O)C(O)[C@H]1CNc2nc(N)[nH]c(=O)c2N1 (stereo partly drawn) here?
Answer: inactive

Question: And the Potency [3]?
Answer: inactive

Question: And the outcome [5]?
Answer: inactive

Question: And the outcome [6]?
Answer: inactive

Question: And the Potency [7]?
Answer: inactive

Question: What about the outcome [8] of the same compound?
Answer: inactive

Question: What about the outcome [9] of the same compound?
Answer: inactive

Question: And the outcome [10]?
Answer: inactive

Question: And the Potency [11]?
Answer: inactive

Question: And the Potency [12]?
Answer: inactive

Question: What about the outcome [13] of the same compound?
Answer: inactive

Question: And the outcome [14]?
Answer: inactive

Question: And the Potency [15]?
Answer: inactive

Question: And the outcome [16]?
Answer: inactive

Question: What about the outcome [17] of the same compound?
Answer: inactive

Question: What about the outcome [18] of the same compound?
Answer: inactive

Question: What about the Potency [19] of the same compound?
Answer: inactive

Question: With c1ccc(C2CN3CCSC3=N2)cc1 (stereo not drawn) as the compound, how does the Potency [3] read?
Answer: 11.2 µM (active)

Question: And the Potency [4]?
Answer: 0.794 µM (active)

Question: What about the Potency [7] of the same compound?
Answer: 5.01 µM (active)

Question: What about the Potency [11] of the same compound?
Answer: 7.94 µM (active)

Question: What about the Potency [12] of the same compound?
Answer: 19 µM (active)

Question: What about the outcome [14] of the same compound?
Answer: inactive

Question: What about the Potency [15] of the same compound?
Answer: 16.9 µM (active)

Question: And the Potency [19]?
Answer: 3.98 µM (active)

Question: With CN1C2CCC1CC(OC(c1ccccc1)c1ccccc1)C2 (stereo not drawn) as the compound, how does the outcome [2] read?
Answer: inactive

Question: What about the Potency [3] of the same compound?
Answer: inactive

Question: What about the Potency [4] of the same compound?
Answer: 4.47 µM (active)

Question: And the outcome [6]?
Answer: inactive

Question: What about the outcome [9] of the same compound?
Answer: inactive

Question: And the Potency [12]?
Answer: inactive

Question: And the Potency [15]?
Answer: inactive

Question: What about the outcome [16] of the same compound?
Answer: inactive

Question: With CN(C)S(=O)(=O)c1ccc2c(c1)/C(=C/c1cc3c([nH]1)CCCC3)C(=O)N2 as the compound, how does the Z-AUC [1] read?
Answer: 1.05 (inactive)

Question: What about the Z-AUC [1, 21] of the same compound?
Answer: 0.668

Question: What about the Z-AUC ([1]; measured here: PEO4 Z-AUC) of the same compound?
Answer: 0.277

Question: Which outcome [20] does the source give for C=C1C[C@@]23CC[C@H]4[C@@](C)(CCC[C@@]4(C)C(=O)OC4OC(CO)C(O)C(O)C4O)[C@@H]2CC[C@]1(OC1OC(CO)C(O)C(O)C1OC1OC(CO)C(O)C(O)C1O)C3 (stereo partly drawn) here?
Answer: inactive

Question: For COc1cc(/C=C(\C#N)C(=O)Nc2nnc(C(F)(F)F)s2)ccc1OCc1ccc(C(F)(F)F)cc1C(F)(F)F, which Z-AUC [1] is on record?
Answer: 0.582 (inactive)

Question: What about the Z-AUC [1, 21] of the same compound?
Answer: 0.483

Question: What about the Z-AUC ([1]; measured here: PEO4 Z-AUC) of the same compound?
Answer: 0.578

Question: For CCCCCCCCCCCCCCCCCCOC[C@H](COP(=O)([O-])OCC[N+](C)(C)C)OC, which outcome [2] is on record?
Answer: inactive

Question: What about the Potency [3] of the same compound?
Answer: inactive

Question: What about the Potency [4] of the same compound?
Answer: inactive

Question: And the outcome [5]?
Answer: inactive

Question: What about the outcome [6] of the same compound?
Answer: inactive

Question: And the Potency [7]?
Answer: inactive

Question: What about the outcome [8] of the same compound?
Answer: inactive

Question: What about the outcome [9] of the same compound?
Answer: inactive

Question: And the outcome [10]?
Answer: inactive

Question: And the Potency [11]?
Answer: inactive

Question: What about the Potency [12] of the same compound?
Answer: inactive

Question: What about the outcome [13] of the same compound?
Answer: inactive

Question: And the outcome [14]?
Answer: inactive

Question: And the Potency [15]?
Answer: inactive

Question: And the outcome [16]?
Answer: inactive

Question: What about the outcome [17] of the same compound?
Answer: inactive

Question: And the outcome [18]?
Answer: inactive

Question: What about the Potency [19] of the same compound?
Answer: inactive

Question: Which Z-AUC [1] does the source give for CCCc1c(OCCCOc2ccc(OCC(=O)O)cc2)ccc(C(C)=O)c1O here?
Answer: 1.58 (inactive)

Question: What about the Z-AUC [1, 21] of the same compound?
Answer: 1.27

Question: What about the Z-AUC ([1]; measured here: PEO4 Z-AUC) of the same compound?
Answer: 1.18

Question: With O=C(O)/C=C/c1ccc(O)c(O)c1 as the compound, how does the outcome [20] read?
Answer: inactive
